Experimental data taken from ChEMBL document CHEMBL1961873, “Compounds: GSK PKIS; Assays: Nanosyn kinase panel” (2012).

Target: T1, Serine/threonine-protein kinase D3 (Homo sapiens) (UniProt O94806)
T1 sequence (whole entry): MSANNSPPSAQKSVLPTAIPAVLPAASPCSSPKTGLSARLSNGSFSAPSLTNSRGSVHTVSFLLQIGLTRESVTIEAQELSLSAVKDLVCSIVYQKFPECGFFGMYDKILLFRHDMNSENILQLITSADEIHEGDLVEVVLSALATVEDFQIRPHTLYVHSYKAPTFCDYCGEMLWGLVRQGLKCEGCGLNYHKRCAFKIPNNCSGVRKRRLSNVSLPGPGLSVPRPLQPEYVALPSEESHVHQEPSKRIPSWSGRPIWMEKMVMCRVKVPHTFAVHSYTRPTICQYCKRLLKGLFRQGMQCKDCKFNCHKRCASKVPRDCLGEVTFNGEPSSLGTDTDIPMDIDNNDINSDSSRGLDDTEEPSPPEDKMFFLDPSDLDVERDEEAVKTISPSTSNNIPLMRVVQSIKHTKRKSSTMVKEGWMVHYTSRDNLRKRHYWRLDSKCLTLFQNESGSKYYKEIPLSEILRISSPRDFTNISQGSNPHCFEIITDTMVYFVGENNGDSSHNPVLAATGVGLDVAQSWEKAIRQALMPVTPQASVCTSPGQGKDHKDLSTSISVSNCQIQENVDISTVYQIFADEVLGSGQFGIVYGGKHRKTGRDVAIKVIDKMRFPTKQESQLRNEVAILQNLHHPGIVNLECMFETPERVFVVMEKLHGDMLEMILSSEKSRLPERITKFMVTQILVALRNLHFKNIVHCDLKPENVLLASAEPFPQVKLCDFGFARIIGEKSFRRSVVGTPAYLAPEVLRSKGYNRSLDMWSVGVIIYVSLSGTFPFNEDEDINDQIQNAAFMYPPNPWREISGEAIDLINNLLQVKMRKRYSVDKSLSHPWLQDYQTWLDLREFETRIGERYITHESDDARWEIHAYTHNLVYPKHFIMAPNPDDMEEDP
Conditions: at 1 µM
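Further: values are mean inhibition figures against PRKD3.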

Row | SMILES | inhibition [%]
1 | CC(C)(CO)CNC(=O)c1ccc2c(c1)/C(=N/Nc1ccc(S(N)(=O)=O)cc1)C(=O)N2 | 9.82
2 | O=C(Nc1n[nH]c2cc(-c3ccc(F)cc3)ccc12)C1CC1 | 5.25
3 | NC(=O)c1sc(-n2cnc3ccc(C(F)(F)F)cc32)cc1OCc1ccccc1Br | 3.94
4 | CCn1c(-c2nonc2N)nc2ccccc21 | 3.93
5 | c1ccc(-c2nc3n(c2-c2ccc4c(c2)OCO4)CCC3)nc1 | 5.25
6 | CCNC(=O)O[C@H]1CN[C@H](C#Cc2cc3ncnc(Nc4ccc(OCc5cccc(F)c5)c(Cl)c4)c3s2)C1 | 3.78
7 | CCn1c(-c2nonc2N)nc2cnc(Oc3cccc(NC(=O)c4ccc(N(C)C)cc4)c3)cc21 | 2.97
8 | CC(=O)Nc1cccc(C#Cc2cncnc2Nc2ccc(OCc3cccc(F)c3)c(Cl)c2)c1 | 2.46
9 | N#Cc1c(NC(=O)c2ccc(F)cc2)sc2c1CCCC2 | 1.92
10 | CS(=O)(=O)CCNCc1coc(-c2ccc3ncnc(Nc4ccc(OCc5ccccc5)cc4)c3c2)c1 | 3.06
11 | N#Cc1c(NC(=O)CN2CCOCC2)sc2c1CCCC2 | 6.46
12 | NS(=O)(=O)c1ccc(Nc2ncc(-c3ccccc3)o2)cc1 | 5.97
13 | COc1cc(/C=N/Nc2ncnc3[nH]ncc23)ccc1O | 3.16
14 | COC(=O)Nc1nc2ccc(Oc3ccc(NC(=O)Nc4cccc(Cl)c4)cc3)cc2[nH]1 | 3.39
15 | CNC(=O)c1cncc(/C=C/c2ccccc2Cl)c1 | -0.83
16 | COc1cc(N2CCN(C(C)C)CC2)ccc1Nc1nc(Nc2ccc(F)cc2C(N)=O)c2cc[nH]c2n1 | 79.8
17 | Clc1ccc(-c2nn3ncccc3c2-c2ccnc(Nc3ccccc3)n2)cc1 | 4.14

Row | SMILES | inhibition [%]
18 | Fc1ccc(-c2nn3ccccc3c2-c2ccncc2)cc1 | 4.89
19 | COc1cc2c(cc1Nc1nc(Nc3ccsc3C(N)=O)c3cc[nH]c3n1)N(C(=O)CN(C)C)CCC2(C)C | 75.7
20 | CN1CCC(n2cnc(-c3ccc(F)cc3)c2-c2ccnc(N)n2)CC1 | 17.3
21 | FC(F)(F)c1cccc(-c2nn3ncccc3c2-c2ccnc(Nc3ccc4c(c3)OCCO4)n2)c1 | 47.2
22 | CC1=C(C(=O)Nc2cc(Cl)c3[nH]ncc3c2)C(c2ccc(C(F)(F)F)cc2)CC(=O)N1 (stereo not drawn) | 7.2
23 | CS(=O)(=O)CCNCc1ccc(-c2ccc3ncnc(Nc4ccc(OCc5ccccc5)c(C(F)(F)F)c4)c3c2)o1 | 4.39
24 | Nc1nc(-c2ccc(F)cc2)c(-c2ccc3ncccc3n2)s1 | 41.8
25 | COc1cc(Nc2nccc(Nc3ccc4c(C)n[nH]c4c3)n2)cc(OC)c1OC | 2.54
26 | CN(C)CCOc1ccc(-c2nc(-c3ccncc3)c(-c3ccc4c(c3)CC/C4=N\O)[nH]2)cc1 | 5.44
27 | CCn1c(-c2nonc2N)nc2c(C#CC(C)(C)O)ncc(OC3CCNCC3)c21 | 14.2
28 | [O-][S+]1CCN(Cc2ccc(-c3ccc4ncnc(Nc5ccc(OCc6cccc(F)c6)c(Cl)c5)c4c3)o2)CC1 | 6.53
29 | COc1ccc(-c2cc(-c3c[nH]nc3-c3ccccn3)ccn2)cc1 | 27.2
30 | Cc1ccc2c(-c3ccnc(Nc4ccccc4)n3)c(-c3ccc(F)cc3)nn2n1 | 80.7
31 | COc1ccc(-c2oc3ncnc(N)c3c2-c2ccc(NC(=O)Nc3cc(C(F)(F)F)ccc3F)cc2)cc1 | 2.96
32 | CCCN(CCS(C)(=O)=O)Cc1ccc(-c2ccc3ncnc(Nc4ccc(OCc5cccc(F)c5)c(Cl)c4)c3c2)o1 | 2.73
33 | CCn1c(-c2nonc2N)nc2c(C#CC(C)(C)O)nc(OC[C@H](N)c3ccccc3)cc21 | 28.6
